Source: PubChem BioAssay
A selection: hits, their analogues and other compounds. The true share with any hit is near 7.9%.
HT1080NT lethal = kills 2HG-producing HT-1080-NT fibrosarcoma cells. Potency, µM (titrated, usually from 46.1 µM), without a hit: at the highest dose activity, negative = less viability, actives largely listed as cytotoxic. AID 686970. HT-1080-NT fibrosarcoma viability, CellTiter-Glo ATP luminescence, 48 h. 360,000 compounds, 1.6% hits;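 also: NT is the 2HG producing partner of a matched IDH1 knockdown line; 0% = DMSO-treated cells and -100% = media-only wells without cells; nearly all actives have a fitted effect of over 55% in size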
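Toxicity toward the 2HG-producing NT line was scored as %Activity, normalised to DMSO and no-cell wells, from CellTiter-Glo luminescence after 48 hours' treatment.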
HT1080 IDH1KD tx = toxicity to HT-1080 IDH1 knockdown cells (counter line); HT-1080 IDH1 knockdown viability, ATP luminescence, 48 h; Potency, µM (titrated, usually from 46.1 µM), inactives show at the highest dose activity, negative = toxicity, usual class: cytotoxic; 360,000 compounds, 2% hits;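 also: 0% = DMSO wells and -100% = cell-free medium wells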
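HT-1080-IDH1KD cells (IDH1 knocked down), 750/well in RPMI with 5% FBS, treated with compound 48 h at 37 degrees C. Viability by CellTiter-Glo luminescence, normalised to DMSO and no-cell wells; concentration-response curves classed.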
MCF10A rereplic = induces DNA re-replication in MCF 10a normal breast cells; MCF 10A DNA re-replication, Hoechst nuclear intensity, 48 h; Potency, µM (doses to about 46.1 µM), inactives show top-dose activity, positive = re-replication, hits mostly activators; 350,000 compounds, 2.9% hits; also: % of control where 0% means no effect; nearly all actives have a fitted effect of over 50% in size
SW480 rerep = induces DNA re-replication in SW480 colon adenocarcinoma cells | SW480 DNA re-replication, Hoechst DNA content imaging, 48 h | Potency, µM (highest dose often 46.1 µM), for inactives: at the top dose re-replication activation, actives largely listed as activators | 340,000 compounds, 1.8% hits; also: % of control where 0% means no effect; nearly all actives have a fitted effect of over 55% in size
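Image-based read-out: total Hoechst fluorescence of nuclei (405 nm excitation, 500-530 nm emission), with hits raising the fraction of high-intensity nuclei. SW480 colon cells incubated 48 hr with compounds at 37 C.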
KB-3-1 cytotox = kills parental KB-3-1 adenocarcinoma cells. KB-3-1 viability, CellTiter-Glo ATP luminescence, 72 h. Potency, µM (titrated, usually from 46.1 µM), hits mostly cytotoxic. 400,000 compounds, 1.4% hits. AID 1347075; also: % is scaled to controls: 0 for no effect and ±100 for the full control effect; nearly all actives have a fitted effect of over 60% in size
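KB-3-1 parental drug-naive adenocarcinoma cells in DMEM/10% FBS, incubated 72 h at 37 C with pin-transferred compounds across a concentration series. Viability by CellTiter-Glo luminescence; concentration-response curves fitted after normalization.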
KB-V1 cytotox = KB-V1 MDR subline cytotoxicity. 400,000 compounds, 3.4% hits. KB-V1 MDR cells viability, CellTiter-Glo, 72 h. Potency, µM (highest dose often 46.1 µM), actives largely listed as cytotoxic; also: % is scaled to controls: 0 for no effect and ±100 for the full control effect; nearly all actives have a fitted effect of over 60% in size
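KB-V1, DMEM (no phenol red) + 10% FBS; cpd pin-transferred, titration series; 72 h, 37 degrees C; CellTiter-Glo, luminescence. Data normalized, curve-fit.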
An asterisk follows results filed as active; ! = not active in a repeat; [ ] = dose if it differs, or a comment. Calls follow the shape of the dose curve; as a rule, active = well fitted curve in the direction sought with a large enough effect; inconclusive = small, poorly fitted or top-dose-only effect, or another doubt; inactive = no such curve, though single readings can be large; an effect the other way counts as inactive or inconclusive. Potency is read from the fitted curve at half-maximal effect.

`CN(C)c1ccc(C(=O)N/N=C/c2ccccn2)cc1` gave HT1080NT lethal inconclusive, HT1080 IDH1KD tx inconclusive, MCF10A rereplic -27%, SW480 rerep 28%, KB-3-1 cytotox inactive and KB-V1 cytotox inactive.
`O=C(c1cccs1)N1CCN(S(=O)(=O)c2cccc(Cl)c2Cl)CC1` gave HT1080NT lethal 1%, HT1080 IDH1KD tx 3%, MCF10A rereplic 12%, SW480 rerep -2%, KB-3-1 cytotox inactive and KB-V1 cytotox inconclusive.
Screening CCOC(=O)N1CCN(C(=O)C(CC)c2ccccc2)CC1 (stereo not given) returned HT1080NT lethal 13%, HT1080 IDH1KD tx 21%, MCF10A rereplic 7%, SW480 rerep -89%, KB-3-1 cytotox inactive and KB-V1 cytotox 12µM*.
CCN1CCN(Cc2ccc(NC(=O)c3ccc(C)c(NC(=O)c4c[nH]c5cc(C(F)(F)F)ccc5c4=O)c3)cc2C(F)(F)F)CC1 was read as HT1080NT lethal 3.3µM*, HT1080 IDH1KD tx 3.3µM*, MCF10A rereplic 12µM*, SW480 rerep 1.8µM*, KB-3-1 cytotox 2.3µM* and KB-V1 cytotox inconclusive.
For OCC1OC(n2ccc3c2ncn2ncnc32)C(O)C1O (stereo not given) the results were HT1080NT lethal 0.58µM*, HT1080 IDH1KD tx 0.65µM*, KB-3-1 cytotox inconclusive and KB-V1 cytotox 0.65µM*.
Screening COc1ccc(C2NC(=O)NC(C)=C2C(=O)OCc2ccc3c(c2)OCO3)cc1OC (stereo not given) returned HT1080NT lethal 7%, HT1080 IDH1KD tx inconclusive, MCF10A rereplic -4%, SW480 rerep 3%, KB-3-1 cytotox inactive and KB-V1 cytotox inactive.
For N#CCSc1nnc(COc2ccccc2)n1-c1ccccc1 the results were HT1080NT lethal 15%, HT1080 IDH1KD tx 5%, MCF10A rereplic 17%, SW480 rerep -1%, KB-3-1 cytotox inactive and KB-V1 cytotox 23µM*.
Screening CCCCn1c(N)c(N(CCOC)C(=O)c2c(-c3ccccc3)noc2C)c(=O)[nH]c1=O returned HT1080NT lethal -5%, HT1080 IDH1KD tx 0%, MCF10A rereplic -2%, SW480 rerep -2%, KB-3-1 cytotox inactive and KB-V1 cytotox inactive.
`NS(=O)(=O)c1ccc(CCNc2nn3c(-c4cccc(OC(F)(F)F)c4)cnc3s2)cc1` gave HT1080NT lethal 8.2µM*, HT1080 IDH1KD tx 8.2µM*, KB-3-1 cytotox inconclusive and KB-V1 cytotox inactive.
NC(=O)N1CCN(CCCN2c3ccccc3Sc3cc(Cl)ccc32)CC1 was read as HT1080NT lethal inconclusive, HT1080 IDH1KD tx inconclusive, KB-3-1 cytotox inactive and KB-V1 cytotox inactive.
For CCOC(=O)c1cccc(NC(=O)CSc2nc3ccccc3c(=O)n2CCOC)c1 the results were HT1080NT lethal 4%, HT1080 IDH1KD tx 0%, MCF10A rereplic 25%, SW480 rerep -1%, KB-3-1 cytotox inactive and KB-V1 cytotox 4.6µM*.
`COC(=O)[C@@]12C[C@@H](CC(=O)NCC3CCCCC3)C(=O)N(Cc3ccc4c(c3)OCO4)C1=CCC(C)(C)C2` gave HT1080NT lethal inconclusive, HT1080 IDH1KD tx inconclusive, KB-3-1 cytotox inconclusive and KB-V1 cytotox 21µM*.
Cc1nc2ccccn2c1C(=O)NNC(=S)Nc1ccc(Cl)cc1 was read as HT1080NT lethal -6%, HT1080 IDH1KD tx -25%, MCF10A rereplic 11%, SW480 rerep 3%, KB-3-1 cytotox inactive and KB-V1 cytotox inconclusive.
Screening O=C(COc1ccc(Br)cc1)NCCCNC(=O)c1cccnc1 returned HT1080NT lethal inconclusive, HT1080 IDH1KD tx 10µM*, MCF10A rereplic 7%, SW480 rerep 49%, KB-3-1 cytotox inactive and KB-V1 cytotox inactive.
`Cc1ccc(S(=O)(=O)N2CCN(c3nc(-c4cccs4)cc4ccccc34)CC2)cc1` gave HT1080NT lethal 13% and HT1080 IDH1KD tx 3%.
CCOc1ccc(C2=[N+]([O-])C(C)(C)N(O)C2(C)C)cc1 was read as HT1080NT lethal 6%, HT1080 IDH1KD tx 0%, MCF10A rereplic 4%, SW480 rerep 1%, KB-3-1 cytotox inactive and KB-V1 cytotox inactive.
For N=c1n(CCCOc2ccc(Br)cc2)c2ccccc2n1CC(N)=O the results were HT1080NT lethal inconclusive, HT1080 IDH1KD tx inconclusive, MCF10A rereplic 8%, SW480 rerep inconclusive, KB-3-1 cytotox inactive and KB-V1 cytotox inactive.
Screening CCC(=O)Nc1cccc(NC(=O)c2ccc(C)c([N+](=O)[O-])c2)c1 returned HT1080NT lethal 4%, HT1080 IDH1KD tx 8%, MCF10A rereplic 22%, SW480 rerep 1%, KB-3-1 cytotox inactive and KB-V1 cytotox 15µM*.
Screening CN(Cc1ccccc1)C(=O)COC(=O)c1cc2ccccc2oc1=O returned HT1080NT lethal -5%, HT1080 IDH1KD tx 6%, MCF10A rereplic 2%, SW480 rerep -5%, KB-3-1 cytotox inactive and KB-V1 cytotox inconclusive.
For Cc1ccc2nc(Cl)c(/C=N/NC(=O)[C@H]3C[C@@H]3c3ccccc3)cc2c1 the results were HT1080NT lethal 19%, HT1080 IDH1KD tx 18%, MCF10A rereplic 8.2µM*, SW480 rerep inconclusive, KB-3-1 cytotox inactive and KB-V1 cytotox inactive.
COc1ccc(-c2cn(Cc3ccc(C(=O)c4ccccc4)cc3)nn2)cc1 was read as HT1080NT lethal inconclusive, HT1080 IDH1KD tx inconclusive, MCF10A rereplic 2.6µM*, SW480 rerep inconclusive, KB-3-1 cytotox 4.1µM*! and KB-V1 cytotox 2.6µM*!.
`Cc1ccc(Nc2ccccc2)nn1` gave HT1080NT lethal 5%, HT1080 IDH1KD tx 1%, MCF10A rereplic -1%, SW480 rerep -2%, KB-3-1 cytotox inactive and KB-V1 cytotox inactive.
For COc1cc(C(=O)O/N=C2\C=CC(=O)C(C)=C2)cc(OC)c1OC the results were HT1080NT lethal 23µM*, HT1080 IDH1KD tx inconclusive, MCF10A rereplic inconclusive, SW480 rerep 5.8µM*, KB-3-1 cytotox inconclusive and KB-V1 cytotox inconclusive.
For O=C(NCCc1ccc2c(c1)OCCO2)c1cc(S(=O)(=O)N2CCCC2)ccc1Br the results were HT1080NT lethal 6%, HT1080 IDH1KD tx -1%, MCF10A rereplic -2%, SW480 rerep -7%, KB-3-1 cytotox inconclusive and KB-V1 cytotox 21µM*.
`COc1ccccc1CNS(=O)(=O)c1ccc(-n2cnnn2)c(C)c1` gave HT1080NT lethal 5%, HT1080 IDH1KD tx 9%, MCF10A rereplic -1%, SW480 rerep -11%, KB-3-1 cytotox inactive and KB-V1 cytotox inactive.
For COc1ccc2nc(C)cc(NCc3ccc(F)cc3)c2c1 the results were HT1080NT lethal inconclusive, HT1080 IDH1KD tx 16µM*, MCF10A rereplic 18µM*, SW480 rerep inconclusive, KB-3-1 cytotox inactive and KB-V1 cytotox inactive.
